From PubChem BioAssay
CHX counter: counter-screen hit for Shiga toxin inhibitors, cycloheximide; max response, %; cell reporter, cycloheximide protein synthesis inhibition counterscreen; 300,000 compounds, 12% hits; AID 2314; in the data active means max response mostly above about 13%, no sharp cut-off; inactive means mostly below about 14%; further: read at 38.3 µM for the half of the compounds with a filed dose; 0% is about no effect
AMA1 RON2 block: inhibitors of Plasmodium falciparum AMA1-RON2 interaction. AlphaScreen AMA1-biotinylated RON2 peptide binding. Potency, µM (titrated, usually from 58.2 µM), without a hit: at the highest dose activity change, negative = inhibition, usual class: inhibitors. 360,000 compounds, 0.2% hits; active means well fitted inhibition curve with a large enough effect; inconclusive means small, poorly fitted or top-dose-only effect; inactive means no such curve, though single readings can be large or run the other way;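 further: potency means the concentration at half of the fitted maximal effect; 0% = vehicle wells and -100% = peptide control; nearly all actives have a fitted effect of over 45% in size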
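AMA1 (3D7) with his tag at 25 nM final met compounds first, then biotinylated RON2 peptide at 25 nM; detection used donor plus acceptor beads, 10 µg/mL apiece, read by AlphaScreen after 30 min at room temperature.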
Lassa entry inh: inhibitors of Lassa virus binding or cell entry | Lassa virus pseudotype entry inhibition, cell reporter | Potency, µM (titrated, usually from 37.9 µM), for the others: top-dose activity change, negative = inhibition, most hits filed as inhibitors | 300,000 compounds, 1.2% hits; calls by dose curve; tested in HEK293 cells; further: potency means the concentration at half of the fitted maximal effect; on the % scale 0 is the no-effect control and ±100 the full control effect; nearly all actives have a fitted effect of over 50% in size
Shiga toxin inh: blocks Shiga toxin action in Vero cells; Vero cells, Shiga toxin protein synthesis inhibition reporter; inhibition, % at 38.7 µM; 290,000 compounds, 9.2% hits; in the data active means inhibition mostly above about 28%, no sharp cut-off; inactive means mostly below about 43%; further: 0% is about no effect
MARV entry inh: inhibitors of Marburg virus binding or cell entry; Marburg virus pseudotyped entry inhibition, cell reporter; Potency, µM (top dose mostly 37.8 µM), for inactives: at the highest dose activity change, negative = inhibition, usual class: inhibitors; 300,000 compounds, 1.8% hits; calls by dose curve; tested in HEK293 cells; further: potency means the concentration at half of the fitted maximal effect; on the % scale 0 is the no-effect control and ±100 the full control effect
* hit, by the source's call; [ ] = another dose, or the depositor's remark. This is one part of a sample in which hits are shown more often than they occur.

Results for COc1ccc2oc(=O)c(C(=O)Nc3ccc(C(=O)O)cc3)cc2c1 ?
Lassa entry inh: 17%[46.1 µM]

Results for C/C(=N/Nc1nc(-c2ccccc2)cc(-c2ccc(F)cc2)n1)c1cccc(N)c1 ?
CHX counter: 16; AMA1 RON2 block: 36%; Lassa entry inh: inconclusive; Shiga toxin inh: 9; MARV entry inh: -7%

How did COc1cccc(/C=C2\CCC(C3CCCC3)C2=O)c1 (stereo not given) do in these assays?
CHX counter: 51*; AMA1 RON2 block: 6%; Lassa entry inh: 10%; Shiga toxin inh: 84*; MARV entry inh: 39%

Results for CCN1C(=O)NC(CCc2ccccc2)C(C(=O)OC)=C1C (stereo not given) ?
MARV entry inh: 17%[14.2 µM]

How did CC1CCCC(NC(=O)CN2CCN(S(=O)(=O)c3ccc(Br)s3)CC2)C1C (stereo not given) do in these assays?
AMA1 RON2 block: -1%; Lassa entry inh: -18%; MARV entry inh: -19%

What do the screens show for `CC(C)CC(COCc1cccc(Cl)c1)N1CCN(C(=O)c2ccc(C(F)(F)F)cc2)CCC1=O` (stereo not given)?
CHX counter: -4; AMA1 RON2 block: 9%; Lassa entry inh: 10µM*; Shiga toxin inh: 35; MARV entry inh: inconclusive

How did CCOC(=O)c1cccc(NC(=O)c2cccnc2)c1 do in these assays?
CHX counter: 11; AMA1 RON2 block: 6%; Lassa entry inh: 9%; Shiga toxin inh: 15; MARV entry inh: -11%

How did Cc1nn(-c2ccccc2)c(Cl)c1/C=N/Nc1ccc(S(=O)(=O)Nc2ccccc2C(=O)O)cc1[N+](=O)[O-] do in these assays?
CHX counter: 7; AMA1 RON2 block: -26%; Lassa entry inh: -10%; Shiga toxin inh: -9; MARV entry inh: 4%

What do the screens show for `Cc1ccccc1OCCNC(=O)/C=C/c1ccc([N+](=O)[O-])cc1`?
CHX counter: -1; AMA1 RON2 block: 10%; Lassa entry inh: 8%; Shiga toxin inh: 12; MARV entry inh: inconclusive

How did O=C(Nc1ccc(C(F)(F)F)cc1)c1ccccc1Br do in these assays?
CHX counter: 49*; AMA1 RON2 block: 0%; Lassa entry inh: 13%; Shiga toxin inh: 108*; MARV entry inh: 12%[46.1 µM]

Results for CC(=NNc1nc2ccccc2o1)c1cc2ccccc2cn1 ?
AMA1 RON2 block: inconclusive; Lassa entry inh: 0.79µM*; MARV entry inh: 0.35µM*

Results for O=C(N/N=C/c1ccccn1)c1ccc([N+](=O)[O-])cc1Cl ?
CHX counter: 28*; AMA1 RON2 block: 108%

Results for Cc1ccccc1OCCN1C(=O)C(=O)c2cccc(C)c21 ?
CHX counter: -1; AMA1 RON2 block: -10%; Lassa entry inh: 4%; Shiga toxin inh: -9; MARV entry inh: inconclusive

Results for CC(C)c1nnc(NC(=O)CC(C)c2ccccc2)s1 (stereo not given) ?
CHX counter: 13; AMA1 RON2 block: -6%; Lassa entry inh: -6%; Shiga toxin inh: 18; MARV entry inh: -17%

How did COCc1ccc(-c2c(-c3cc(OC)cc(OC)c3)oc(=O)c3cc(OC)c(OC)cc23)cc1 do in these assays?
AMA1 RON2 block: -5%

How did Cn1c(CO)cnc1SCc1ccc(Cl)cc1 do in these assays?
CHX counter: 20*; AMA1 RON2 block: 6%; Lassa entry inh: 0%; Shiga toxin inh: 25; MARV entry inh: 4%

How did COc1ccc(C(=O)O/N=C(\N)c2ccncc2)cc1OC do in these assays?
CHX counter: 15*; AMA1 RON2 block: -20%; Lassa entry inh: inconclusive; Shiga toxin inh: 25; MARV entry inh: inconclusive

How did CC1(C)NC(=O)N(CC(=O)OCC(=O)NC(=O)c2ccccc2)C1=O do in these assays?
AMA1 RON2 block: 13%; Lassa entry inh: -11%; MARV entry inh: inconclusive

Results for CN(C)C(=O)c1cc(C(=O)c2ccccc2)c[nH]1 ?
CHX counter: 18*; AMA1 RON2 block: -1%; Lassa entry inh: inconclusive; Shiga toxin inh: 24; MARV entry inh: 14%[46.1 µM]

Results for COCCn1c(/C=C/c2ccccc2)nc2ccccc21 ?
CHX counter: 33*; AMA1 RON2 block: 20%; Lassa entry inh: inconclusive; Shiga toxin inh: 68*; MARV entry inh: 10µM*

What do the screens show for `COC(=O)C1=C(C)NC(C)=C(C(=O)OC)C1C(=O)OCC(=O)NC1CCCCC1C` (stereo not given)?
AMA1 RON2 block: 0%

What do the screens show for `Cc1ccc(S(=O)(=O)N2[C@H](CC(=O)c3ccc(Cl)c(Cl)c3)OC[C@@H]2C)cc1`?
AMA1 RON2 block: -15%

What do the screens show for `CCOc1ccc(NC(=O)Nc2ccc3nsnc3c2)cc1`?
CHX counter: 33*; AMA1 RON2 block: -5%; Lassa entry inh: 2%; Shiga toxin inh: 32; MARV entry inh: 16%
